# Data from PubChem BioAssay (EPA / NIEHS).
# Active and inactive are the calls of the source. How the source made its calls: active means hit-call score of the fitted dose curve at least 0.9, where 1 is the maximum; inactive means score below 0.9.
# What was measured:
# [1] = BSK_hDFCGF_SRB: Viability Assessment in the BioMAP Diversity Plus: hDFCGF Assay (AID 2283061); details: primary human foreskin fibroblasts;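 further: cells exposed to compound for 24 h before the read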
# Outline: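 Viability was read as total protein: after 10% TCA fixation, wells were stained with 0.1% sulforhodamine B and read at 560 nm. Primary human foreskin fibroblasts were dosed for 24 h, with bidirectional fitting versus DMSO.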
# [2] = read-out: TIMP metallopeptidase inhibitor 1 (TIMP1), TIMP1 (gene 7076); assay: BSK_hDFCGF_TIMP1: BioMAP Diversity Plus: hDFCGF Assay for TIMP metallopeptidase inhibitor 1 (TIMP1) Biomarker Activity (AID 2283062); details: primary human foreskin fibroblasts; actives raise or lower the signal
# Outline: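 TIMP-1 measured by ELISA 24 h after chemical dosing of primary human skin fibroblasts, with gain or loss fitted relative to DMSO. Parallel SRB staining (560 nm) monitored overt cytotoxicity.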
# [3] = read-out: Monokine induced gamma interferon (MIG), CXCL9 (gene 4283); assay: BSK_hDFCGF_MIG: BioMAP Diversity Plus: hDFCGF Assay for Monokine induced gamma interferon (MIG) Biomarker Activity (AID 2283063); details: primary human foreskin fibroblasts; actives raise or lower the signal
# Outline: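 Human primary foreskin fibroblasts in the hDFCGF system, exposed to test chemical for 24 h; MIG measured by ELISA. Bidirectional curve fitting against DMSO negative control as activity baseline.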
# [4] = read-out: Matrix Metallopeptidase 1 (MMP1), MMP1 (gene 4312); assay: BSK_hDFCGF_MMP1: BioMAP Diversity Plus: hDFCGF Assay for Matrix Metallopeptidase 1 (MMP1) Biomarker Activity (AID 2283064); details: primary human foreskin fibroblasts; actives raise or lower the signal
# Outline: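 MMP1 levels quantified by ELISA 24 h after dosing human dermal fibroblast cultures, with parallel SRB total-protein staining for overt cytotoxicity. Data fitted in both directions against DMSO baseline.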
# [5] = read-out: Vascular cell adhesion molecule 1 (VCAM1), VCAM1 (gene 7412); assay: BSK_hDFCGF_VCAM1: BioMAP Diversity Plus: hDFCGF Assay for Vascular cell adhesion molecule 1 (VCAM1) Biomarker Activity (AID 2283065); details: primary human foreskin fibroblasts; actives raise or lower the signal
# Outline: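 ELISA readout of VCAM-1 on human dermal fibroblast primary cultures, 24 h after chemical exposure. Gain or loss of signal fitted in both directions against DMSO baseline.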
# [6] = read-out: Plasminogen activator inhibitor-1 (PAI1), SERPINE1 (gene 5054); assay: BSK_hDFCGF_PAI1: BioMAP Diversity Plus: hDFCGF Assay for Plasminogen activator inhibitor-1 (PAI1) Biomarker Activity (AID 2283066); details: primary human foreskin fibroblasts; actives raise or lower the signal
# Outline: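 Human skin fibroblast cultures receive chemical for 24 h before PAI-1 is measured by ELISA; signal changes are fitted bidirectionally against DMSO-treated wells.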
# [7] = read-out: Intercellular Adhesion Molecule 1 (ICAM1), ICAM1 (gene 3383); assay: BSK_KF3CT_ICAM1: BioMAP Diversity Plus: KF3CT Assay for Intercellular Adhesion Molecule 1 (ICAM1) Biomarker Activity (AID 2283067); details: primary human keratinocytes with fibroblasts; actives raise or lower the signal
# Outline: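 Cell-surface ICAM-1 was measured by ELISA 24 h after dosing primary human skin keratinocytes co-cultured with fibroblasts. Parallel SRB staining tracked overt cytotoxicity. Gain or loss of signal was fitted relative to DMSO.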
# [8] = read-out: Interferon-gamma inducible Protein 10 (IP10), CXCL10 (gene 3627); assay: BSK_KF3CT_IP10: BioMAP Diversity Plus: KF3CT Assay for Interferon-gamma inducible Protein 10 (IP10) Biomarker Activity (AID 2283068); details: primary human keratinocytes with fibroblasts; actives raise or lower the signal
# Outline: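 KF3CT co-culture (keratinocytes + foreskin fibroblasts), 24 h compound, IP-10 by ELISA; bidirectional fit vs DMSO baseline.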
# [9] = BSK_KF3CT_SRB: Viability Assessment in the BioMAP Diversity Plus: KF3CT Assay (AID 2283069); details: primary human keratinocytes with fibroblasts;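 further: total protein by sulforhodamine B staining as a cytotoxicity measure; read 24 h after compound addition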
# Outline: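 Cytotoxicity was gauged by SRB staining (0.1% SRB, 10% TCA fixation, 560 nm) of parallel cultures at 24 h. The cells were primary human skin keratinocytes co-cultured with fibroblasts, and activity was fitted in both directions against DMSO.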
# [10] = read-out: Interleukin-1 alpha (IL1a), IL1A (gene 3552); assay: BSK_KF3CT_IL1a: BioMAP Diversity Plus: KF3CT Assay for Interleukin-1 alpha (IL1a) Biomarker Activity (AID 2283070); details: primary human keratinocytes with fibroblasts; actives raise or lower the signal
# Outline: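 IL-1a was detected by ELISA 24 h after chemical treatment of a co-culture of human skin keratinocytes and foreskin fibroblasts. Gain or loss of signal was fitted against the DMSO baseline.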
# [11] = read-out: TIMP metallopeptidase inhibitor 2 (TIMP2), TIMP2 (gene 7077); assay: BSK_KF3CT_TIMP2: BioMAP Diversity Plus: KF3CT Assay for TIMP metallopeptidase inhibitor 2 (TIMP2) Biomarker Activity (AID 2283071); details: primary human keratinocytes with fibroblasts; actives raise or lower the signal
# Outline: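 Measurements come from ELISA detection of TIMP-2 at 24 hours in a dosed human keratinocyte and foreskin fibroblast co-culture. DMSO serves as negative control and baseline.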
# [12] = read-out: Transforming growth factor beta 1 (TGFb1), TGFB1 (gene 7040); assay: BSK_KF3CT_TGFb1: BioMAP Diversity Plus: KF3CT Assay for Transforming growth factor beta 1 (TGFb1) Biomarker Activity (AID 2283072); details: primary human keratinocytes with fibroblasts; actives raise or lower the signal
# Outline: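 TGF-b1 ELISA on a 24 h dosed co-culture of human keratinocytes and foreskin fibroblasts; cytotoxicity tracked in parallel cultures by SRB staining.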
# [13] = read-out: C-C motif chemokine 2 (Homo sapiens) (UniProt P13500); assay: BSK_KF3CT_MCP1: BioMAP Diversity Plus: KF3CT Assay for Monocyte Chemoattractant Protein 1 (MCP1/CCL2) Biomarker Activity (AID 2283073); details: primary human keratinocytes with fibroblasts; actives raise or lower the signal
# Outline: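 ELISA read-out of MCP-1, 24 h post-dose, in primary human skin keratinocytes co-cultured with fibroblasts. Parallel SRB staining monitors cytotoxicity; changes fitted both directions relative to DMSO.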
# [14] = read-out: Matrix Metallopeptidase 9 (MMP9), MMP9 (gene 4318); assay: BSK_KF3CT_MMP9: BioMAP Diversity Plus: KF3CT Assay for Matrix Metallopeptidase 9 (MMP9) Biomarker Activity (AID 2283074); details: primary human keratinocytes with fibroblasts; actives raise or lower the signal
# Outline: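 MMP-9 quantified by ELISA after 24 h chemical treatment of primary human skin keratinocyte/fibroblast co-cultures; gain or loss fitted against DMSO, with parallel SRB staining (0.1% SRB, 560 nm) for overt cytotoxicity.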
# [15] = read-out: urokinase plasminogen activator (uPA), PLAU (gene 5328); assay: BSK_KF3CT_uPA: BioMAP Diversity Plus: KF3CT Assay for urokinase plasminogen activator (uPA) Biomarker Activity (AID 2283075); details: primary human keratinocytes with fibroblasts; actives raise or lower the signal
# Outline: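 ELISA read-out of uPA 24 h after dosing human skin keratinocytes co-cultured with foreskin fibroblasts. Signal change fitted both ways relative to DMSO; sulforhodamine B on parallel cultures marks overt cytotoxicity.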
# [16] = read-out: CD40, CD40 (gene 958); assay: BSK_LPS_CD40: BioMAP Diversity Plus: LPS Assay for CD40 Biomarker Activity (AID 2283076); details: primary human HUVEC with PBMC; actives raise or lower the signal
# Outline: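 In the LPS system of human endothelial cells with peripheral blood mononuclear cells, CD40 levels were read by ELISA 24 h post-treatment. Signal changes in either direction were fitted against the DMSO baseline, with parallel SRB protein staining.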
# [17] = read-out: E-selectin (Homo sapiens) (UniProt P16581); assay: BSK_LPS_Eselectin: BioMAP Diversity Plus: LPS Assay for Eselectin Biomarker Activity (AID 2283077); details: primary human HUVEC with PBMC; actives raise or lower the signal
# Outline: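 E-selectin ELISA on LPS-stimulated endothelial cell/PBMC co-cultures, read 24 h post-treatment; gains and losses fitted against DMSO. Parallel SRB staining (0.1% SRB after 10% TCA fixation, 560 nm) flags overt cytotoxicity.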
# [18] = read-out: Interleukin-8 (IL8), CXCL8 (gene 3576); assay: BSK_LPS_IL8: BioMAP Diversity Plus: LPS Assay for Interleukin-8 (IL8) Biomarker Activity (AID 2283078); details: primary human HUVEC with PBMC; actives raise or lower the signal
# Outline: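 ELISA read-out of IL-8 after 24 h chemical treatment of LPS-activated endothelial/PBMC human primary co-cultures. Changes either up or down relative to DMSO; overt cytotoxicity checked by sulforhodamine B staining in parallel wells.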
# [19] = BSK_LPS_SRB: Viability Assessment in the BioMAP Diversity Plus: LPS Assay (AID 2283079); details: primary human HUVEC with PBMC;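 further: total protein by sulforhodamine B absorbance as a cytotoxicity measure; measured one day after compound addition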
# Outline: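 SRB viability endpoint: cells fixed with 10% TCA, stained with 0.1% SRB, read at 560 nm, 24 h post-dose. HUVEC/PBMC co-culture; signal change in either direction scored relative to DMSO.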
# [20] = read-out: Interleukin-1 alpha (IL1a), IL1A (gene 3552); assay: BSK_LPS_IL1a: BioMAP Diversity Plus: LPS Assay for Interleukin-1 alpha (IL1a) Biomarker Activity (AID 2283080); details: primary human HUVEC with PBMC; actives raise or lower the signal
# Outline: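 Readout is IL-1a level by ELISA, 24 h post-dose, fitted as gain or loss relative to DMSO. System: LPS-activated human primary co-culture of vascular endothelium and peripheral blood mononuclear cells, with parallel SRB total-protein cytotoxicity.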
# Sequence of E-selectin (Homo sapiens) (P16581 whole entry, looked up): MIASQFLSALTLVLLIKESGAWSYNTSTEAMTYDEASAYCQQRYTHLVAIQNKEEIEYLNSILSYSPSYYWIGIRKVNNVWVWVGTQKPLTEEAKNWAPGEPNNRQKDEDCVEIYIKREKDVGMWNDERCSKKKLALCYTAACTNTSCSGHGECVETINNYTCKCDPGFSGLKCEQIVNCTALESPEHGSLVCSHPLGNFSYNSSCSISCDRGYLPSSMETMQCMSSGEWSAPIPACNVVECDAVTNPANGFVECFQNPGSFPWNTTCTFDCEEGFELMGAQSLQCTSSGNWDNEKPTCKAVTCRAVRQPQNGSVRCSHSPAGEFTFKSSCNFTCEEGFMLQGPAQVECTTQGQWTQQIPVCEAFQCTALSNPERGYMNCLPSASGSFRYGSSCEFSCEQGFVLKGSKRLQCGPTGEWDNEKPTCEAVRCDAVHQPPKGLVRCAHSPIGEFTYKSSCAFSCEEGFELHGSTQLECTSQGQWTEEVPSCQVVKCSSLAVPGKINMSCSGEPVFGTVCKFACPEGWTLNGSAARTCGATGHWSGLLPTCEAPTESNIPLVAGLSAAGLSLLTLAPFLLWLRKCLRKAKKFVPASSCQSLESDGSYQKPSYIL
smiles,measurement,setting,value
CCn1nc(C)c2c1C(=O)NCC(c1ccc(O)cc1)=N2,outcome,[1],inactive
same,outcome,[2],inactive
same,outcome,[3],inactive
same,outcome,[4],inactive
same,outcome,[5],inactive
same,AC50,[6],1140 nM (active)
same,outcome,[7],inactive
same,outcome,[8],inactive
same,outcome,[9],inactive
same,outcome,[10],inactive
same,outcome,[11],inactive
same,outcome,[12],inactive
same,outcome,[13],inactive
same,outcome,[14],inactive
same,outcome,[15],inactive
same,outcome,[16],inactive
same,outcome,[17],inactive
same,outcome,[18],inactive
same,outcome,[19],inactive
same,outcome,[20],inactive
C=CN1CCCC1=O,outcome,[1],inactive
same,outcome,[2],inactive
same,outcome,[3],inactive
same,outcome,[4],inactive
same,outcome,[5],inactive
same,outcome,[6],inactive
same,outcome,[7],inactive
same,outcome,[8],inactive
same,outcome,[9],inactive
same,outcome,[10],inactive
same,outcome,[11],inactive
same,outcome,[12],inactive
same,outcome,[13],inactive
same,outcome,[14],inactive
same,outcome,[15],inactive
same,outcome,[16],inactive
same,outcome,[17],inactive
same,outcome,[18],inactive
same,outcome,[19],inactive
same,outcome,[20],inactive
CC(C)C(=O)Nc1ccc([N+](=O)[O-])c(C(F)(F)F)c1,outcome,[1],inactive
same,outcome,[2],inactive
same,outcome,[3],inactive
same,outcome,[4],inactive
same,outcome,[5],inactive
same,outcome,[6],inactive
same,outcome,[7],inactive
same,outcome,[8],inactive
same,outcome,[9],inactive
same,outcome,[10],inactive
same,outcome,[11],inactive
same,outcome,[12],inactive
same,outcome,[13],inactive
same,outcome,[14],inactive
same,outcome,[15],inactive
same,outcome,[16],inactive
same,outcome,[17],inactive
same,outcome,[18],inactive
same,outcome,[19],inactive
same,outcome,[20],inactive
S=P(N1CC1)(N1CC1)N1CC1,outcome,[1],inactive
same,outcome,[2],inactive
same,outcome,[3],inactive
same,outcome,[4],inactive
same,outcome,[5],inactive
same,outcome,[6],inactive
same,outcome,[7],inactive
same,outcome,[8],inactive
same,outcome,[9],inactive
same,outcome,[10],inactive
same,outcome,[11],inactive
same,outcome,[12],inactive
same,outcome,[13],inactive
same,outcome,[14],inactive
same,outcome,[15],inactive
same,outcome,[16],inactive
same,outcome,[17],inactive
same,outcome,[18],inactive
same,outcome,[19],inactive
same,outcome,[20],inactive
O=C(O)c1ccc2c(c1)nc(C(=O)NC1CCN(C3CC3)CC1)n2Cc1cc(-c2ccc(Cl)s2)on1,outcome,[1],inactive
same,outcome,[2],inactive
same,outcome,[3],inactive
same,outcome,[4],inactive
same,outcome,[5],inactive
same,outcome,[6],inactive
same,outcome,[7],inactive
same,outcome,[8],inactive
same,outcome,[9],inactive
same,outcome,[10],inactive
same,outcome,[11],inactive
same,outcome,[12],inactive
same,outcome,[13],inactive
same,outcome,[14],inactive
same,outcome,[15],inactive
same,outcome,[16],inactive
same,outcome,[17],inactive
same,outcome,[18],inactive
same,outcome,[19],inactive
same,outcome,[20],inactive
C[C@@H](Oc1ccc(CNC(=O)c2cccnc2Oc2ccc3c(c2)OCO3)c(F)c1)C(=O)O,outcome,[1],inactive
same,outcome,[2],inactive
same,outcome,[3],inactive
same,outcome,[4],inactive
same,outcome,[5],inactive
same,outcome,[6],inactive
same,outcome,[7],inactive
same,outcome,[8],inactive
same,outcome,[9],inactive
same,outcome,[10],inactive
same,outcome,[11],inactive
same,outcome,[12],inactive
same,outcome,[13],inactive
same,outcome,[14],inactive
same,outcome,[15],inactive
same,outcome,[16],inactive
same,outcome,[17],inactive
same,outcome,[18],inactive
same,outcome,[19],inactive
same,outcome,[20],inactive
